MITF primary: human MITF inhibition, primary screen. O75030. AlphaScreen MITF homodimerization, bead proximity signal. inhibition, % at 2.6 µM. 0.91% of 650,000 active. AID 1259374; in the data active = inhibition above about 50%;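 also: 0% = vehicle wells with protein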
TEAD-YAP block: TEAD-YAP interaction inhibition. HEK-TIYL cells, TEAD-Gal4/YAP UAS-luciferase luminescence. inhibition, % at 9.12 µM. 1.4% of 640,000 active; in the data active = inhibition above about 32%;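 also: 0% = median of test compound wells and 100% = reference inhibitor wells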
GPR151 activ: human GPR151 activation. Q8TDV0. PathHunter beta-arrestin GPR151 cells, luminescence. activation, % at 11.2 µM. 1% of 650,000 active. AID 1508602; in the data active = activation above about 4.9%;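 also: 0% = median of compound wells and 100% = cells with positive control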
FBW7 activator: activators of human E3 ligase FBW7. Q969H0. AlphaScreen FBW7–phospho-cyclin E peptide binding, activator screen. normalized activity (activation), % at 26.1 µM. 0.13% of 650,000 active; in the data active = normalized activity above about 1.9%;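 also: purified mutant Fbw7 with reduced substrate affinity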
Target sequence (Q969H0 whole entry, looked up): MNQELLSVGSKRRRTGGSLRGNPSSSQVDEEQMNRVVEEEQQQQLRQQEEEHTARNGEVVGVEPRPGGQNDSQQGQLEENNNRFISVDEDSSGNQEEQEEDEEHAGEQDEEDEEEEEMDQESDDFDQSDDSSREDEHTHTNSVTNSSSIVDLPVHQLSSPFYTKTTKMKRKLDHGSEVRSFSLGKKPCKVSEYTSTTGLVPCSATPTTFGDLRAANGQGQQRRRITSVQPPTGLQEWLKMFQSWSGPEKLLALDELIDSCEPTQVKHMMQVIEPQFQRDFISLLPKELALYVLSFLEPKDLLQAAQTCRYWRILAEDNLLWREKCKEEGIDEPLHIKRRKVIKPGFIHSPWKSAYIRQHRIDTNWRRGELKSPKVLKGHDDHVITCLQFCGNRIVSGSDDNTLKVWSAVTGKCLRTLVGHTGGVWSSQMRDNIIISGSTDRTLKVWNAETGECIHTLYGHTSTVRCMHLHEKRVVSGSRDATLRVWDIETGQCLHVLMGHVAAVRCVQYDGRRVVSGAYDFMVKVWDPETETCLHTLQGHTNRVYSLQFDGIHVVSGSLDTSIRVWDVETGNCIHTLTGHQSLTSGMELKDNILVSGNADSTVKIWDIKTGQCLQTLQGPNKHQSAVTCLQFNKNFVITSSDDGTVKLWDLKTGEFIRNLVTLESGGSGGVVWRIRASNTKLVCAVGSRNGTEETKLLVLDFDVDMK
MITF inh conf: human MITF inhibition, confirmation; AID 1259372; AlphaScreen MITF homodimerization, biotin/His-MITF beads; shares compounds with MITF primary; inhibition, % at 2.6 µM; 16% of 4,700 active;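 active = inhibition above a cutoff derived from the DMSO control wells, cut at about 28% in these data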;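 also: 0% = MITF dimer wells with DMSO only; inhibitors lower the bead chemiluminescence by keeping MITF from dimerizing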
AS interf DR: counter-screen: compounds optically interfering with AlphaScreen | IC50, µM | AlphaScreen optical interference counterscreen, cell-free | 6% of 480 active | shares compounds with MITF primary; call rule not given here
AlphaScreen intf2: optically interferes with AlphaScreen signal | shares compounds with MITF primary | 7.6% of 4,700 active | AID 1259376 | LysRS AlphaScreen counterscreen, signal interference, triplicate | inhibition, % at 2.6 µM;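 active = inhibition above a cutoff derived from the DMSO control wells, cut at about 30% in these data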
An asterisk follows results filed as active; · = no result given. Compounds with a hit are over-represented: about 3.4% of the library has one in this group of screens.

SMILES	MITF primary	TEAD-YAP block	GPR151 activ	FBW7 activator	MITF inh conf	AlphaScreen intf2	others
CCN(O)C(=O)Nc1cccc(Cl)c1	70*	-6	0	0	-7	-5
COc1cc(OC)cc(C(=O)N2CCN(Cc3ccc(C(F)(F)F)cc3)CC2)c1	52*	6	0	0	21	13
CCN1CCN(CC(=O)N(C)c2ccccc2)CC1	67*	-2	1	0	-11	1
O=C(c1ccco1)N1CCN(Cc2ccc(Br)cc2)CC1	-2	-2	2	0	·	·
COc1ccc([N+](=O)[O-])cc1NC(=O)c1sc2ncnc(N3CCN(c4ccccc4)CC3)c2c1C	18	4	0	0	·	·
O=C(c1cccc2cccnc12)N1CCCC(c2[nH]ncc2-c2ccncc2)C1 (centres undefined)	7	15	0	0	·	·
Cc1cnc(NCc2cccnc2)nc1NCCN(C(C)C)C(C)C	2	0	0	1	·	·
COC(=O)c1ccc(/C=C/C(=O)c2ccc3c(c2)OCCO3)cc1	-11	-53	-1	0	·	·
Cc1cc(OCCOCCN2CCOCC2)cc(C(C)C)c1	65*	2	-3	1	11	11
O=[N+]([O-])c1ccccc1S(=O)(=O)N1CCN(Cc2cccnc2)CC1	74*	-13	-1	0	15	19
C=CCc1cccc(Cl)c1OCCN1CCNCC1	56*	7	0	0	-14	-2
Cc1cc(NC(=O)COC(=O)c2ccc(NC(N)=O)cc2)ccc1Br	52*	-5	-1	0	-5	1
c1ccc(OCc2nc3ccccc3n2CC2CCN(Cc3ccccn3)CC2)cc1	90*	5	0	-1	15	23
O=C(NC(=S)Nc1nnc(Cc2ccccc2)s1)c1ccc(Br)cc1	0	-2	-1	0	·	·
CC(=O)c1ccc(NC(=O)c2cc(Br)c(Br)s2)cc1	-8	-50	-1	0	·	·
CCc1ccc(OCC(=O)Nc2cc(C)ccn2)cc1	51*	5	1	0	-13	-8
CN(c1ccc(C(=O)NCc2ccccn2)cc1)S(=O)(=O)c1ccc(Cl)cc1	58*	13	1	0	-14	-3
CCOc1cccc(OCCCNCCCOC)c1	89*	1	1	0	-6	14
CCOC(=O)c1c(C)n(C)c2ccc(OCC(O)CN3CCCCC3)cc12 (centres undefined)	54*	1	2	0	-6	1
CCc1ccc(CN2CCN(Cc3cc(OC)c(O)c(OC)c3)CC2)cc1	66*	-5	-1	0	51*	7	AS interf DR=>5.8
O=[N+]([O-])c1ccccc1S(=O)(=O)N1CCN(Cc2ccccn2)CC1	58*	7	-1	0	13	14
COC(=O)CCCC[C@H]1SC[C@H]2NC(=O)N[C@]21O	84*	-2	1	-1	107*	92*
C[C@@H](O)C(=O)N1CCCN(S(=O)(=O)c2cccc3cnccc23)CC1	8	-5	-1	0	·	·
CC(=O)Nc1ccc(S(=O)(=O)Nc2c(Cl)cccc2Cl)cc1	-9	-4	1	0	·	·
Fc1ccc(CN2CCN(Cc3ccco3)CC2)cc1	70*	4	-1	0	-10	-2
SMILES	MITF primary	TEAD-YAP block	GPR151 activ	FBW7 activator	MITF inh conf	AlphaScreen intf2	others
CCOC(=O)c1c(C)nc(Nc2nc3ccccc3o2)nc1-c1ccccc1	-6	-5	2	0	·	·
COc1cccc(CN2CCCC(C(=O)N3CCc4ccccc4C3)C2)c1 (centres undefined)	60*	13	1	0	8	14
Brc1cccc(CN2CCOCC2)c1	-4	0	1	0	·	·
CC(NC(=O)COC(=O)c1cc(O)c2ccccc2c1O)C1CC2CCC1C2 (centres undefined)	-4	-9	-1	0	·	·
O=C1CC(c2cccc3ccccc23)C2=C(CCCC2=O)N1 (centres undefined)	3	-1	-1	0	·	·
COc1cc(OC)c(OC)cc1CN1CCN(Cc2cc(OC)c(OC)cc2Br)CC1	72*	7	-1	0	12	19
Nc1ncnc(N/N=C/c2ccccc2C(F)(F)F)c1[N+](=O)[O-]	19	-37	-3	0	·	·
COc1cc(CN2CCN(C3CCN(Cc4ccccc4)CC3)CC2)cc(OC)c1OC	59*	3	-1	0	-5	-2
Cc1cc(Br)cc(Cl)c1OCCCNCCN(C)C	-22	-4	1	1	·	·
Nc1c(Br)cc(C(=O)OCC(=O)c2ccc(Cl)c([N+](=O)[O-])c2)cc1Br	-4	1	0	0	·	·
COc1ccc(OC)c(CN2CCN(Cc3ccc(Br)cc3)CC2)c1	77*	-3	-1	0	0	-1
CCN(CC)c1nc(NCCOc2ccccc2)nc(Nc2cccc(N(C)C)c2)n1	61*	-6	-1	0	7	6
N[C@@H]1CC[C@H](C(=O)Nc2ccc3[nH]ncc3c2)C1	10	1	-2	1	·	·
CCOc1cc(C#N)c(NC(=O)c2cc([N+](=O)[O-])ccc2N2CCOCC2)cc1OCC	67*	-10	0	0	15	8
CCOc1ccc(NC(=O)c2ccc(C(C)(C)C)cc2)cc1	-13	-29	-1	0	·	·
O=C(N/N=C/c1cc(Br)c(Br)s1)c1ccccc1[N+](=O)[O-]	8	1	0	0	·	·
O=C(NCCCN1CCOCC1)c1ccc([N+](=O)[O-])cc1	-5	6	-1	0	·	·
FC(F)(F)c1ccc(NC2=NCCC2)cc1	19	-8	0	0	·	·
CCOc1ccc(C2C3=C(CCCC3=O)N(CC(=O)O)C3=C2C(=O)CCC3)cc1OC	5	12	1	0	·	·
O=C(C1CCN(Cc2ccc(F)cc2)CC1)N1CCN(Cc2ccccc2)CC1	62*	2	1	0	7	14
O=[N+]([O-])c1ccc(Nc2nc(OC(C(F)(F)F)C(F)(F)F)nc(OC(C(F)(F)F)C(F)(F)F)n2)cc1	7	0	1	0	·	·
COC(=O)c1ccc(C)c(NS(=O)(=O)c2ccc(F)cc2)c1	-1	-4	-2	0	·	·
O=C(O)Cn1c2ccccc2c2ccccc21	-9	-2	0	0	·	·
COc1ccccc1CN1CCN(C(=O)c2ccc(F)cc2)CC1	38	-8	0	0	·	·
CCOC(CNC(=O)c1c[nH]c2ccc(S(=O)(=O)N3CCc4ccccc43)cc2c1=O)OCC	4	19	2	0	·	·
CCCCN(C)CC(=O)Nc1cc(N(C)C)nc2ccccc12	24	4	1	0	·	·
O=C(NC1(C(F)(F)F)NC(=O)N(c2ccc(F)cc2)C1=O)c1ccccc1 (centres undefined)	7	7	0	0	·	·
O=C1c2cccc3cccc(c23)C(=O)N1c1ccc(I)cc1	-7	4	0	0	·	·
